From PubChem BioAssay AID2012 (Sanford-Burnham Center for Chemical Genomics, 2009)
Screen size: about 290,000 compounds; about 2,700 (0.93%) were called active. How the calls were made is not given here. For the sample, actives were picked, then their nearest neighbours and some compounds at random.

Target: Eukaryotic translation initiation factor 4H (Homo sapiens) (UniProt Q15056)
Test: eIF4H binding inhibition – biochemical, uHTS, fluorescence polarization, translation initiation inhibitor project, primary screen (AID 2012);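 further: calls also rest on retests at 20 µM and on dose response follow-up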
Conditions: eIF4H fluorescence polarization binding assay, stronger effect = higher value

Row | SMILES | inhibition (at 35 µM) | inhibition (confirmation average, at 20 µM)
1 | Cc1ccc(C(=O)Nc2nnc(-c3cccs3)s2)cc1C | -2.7% (inactive) | –
2 | CN(C(=O)c1cc2c(=O)n3ccccc3nc2s1)C1CCCCC1 | -4.1% (inactive) | –
3 | O=C(CSCc1ccccc1)N1CCc2ccccc21 | 2.4% (inactive) | –
4 | N#CC1=C(N)N(c2ccc(F)cc2)C(=O)C1 | 50% (active) | –
5 | CCCC(=O)N1CCc2[nH]c3ccccc3c2C1 | -0.2% (inactive) | –
6 | CSc1nnc(SCc2nc3sc(C(=O)O)c(C)c3c(=O)[nH]2)s1 | 86.3% (active) | –
7 | O=C(CNC(=O)c1ccc(Br)o1)NCC1CCCO1 (stereo unspecified) | -11.8% (inactive) | –
8 | O=C(Nc1ccc2c(c1)OCO2)c1sc2cc(Cl)ccc2c1Cl | -4% (inactive) | –
9 | COc1ccc(C(C)NC(=S)NC2CCCCC2)cc1OC (stereo unspecified) | -7.9% (inactive) | –
10 | O=C1NC(c2cccc(Cl)c2)Nc2ccccc21 (stereo unspecified) | -8.5% (inactive) | –
11 | Cc1ccccc1NC(=O)CN1C(=O)N/C(=C\c2cccn2-c2cccc(C(=O)O)c2)C1=O | 89.1% (active) | 86.1%
12 | Cc1ccc2[nH]c(=O)c(CN(C)S(=O)(=O)c3cccc4nonc34)cc2c1 | -5.4% (inactive) | –
13 | CN1CCN(C(=O)c2ccccc2NC(=O)COc2ccccc2Cl)CC1 | -9.2% (inactive) | –
14 | O=C(COc1ccc(Cl)cc1)Nc1ccccc1CO | -15.9% (inactive) | –
15 | CNC(=O)c1sc(Nc2ccc(OCc3ccccc3)cc2)nc1C | 8% (inactive) | –
16 | COc1ccc(COC(=O)c2ccc(Cl)c(S(=O)(=O)N3CCOCC3)c2)cc1F | 1.3% (inactive) | –
17 | O=C(CCc1nnc2ccc(NCc3ccccc3Cl)nn12)NCC1CCN(C2CCCC2)C1 (stereo unspecified) | 13.5% (inactive) | –
18 | c1ccc(CSc2nnc(-c3ccco3)c(-c3ccco3)n2)cc1 | 94.6% (active) | –
19 | CC(CC(=O)N1CCN(S(=O)(=O)c2ccccc2)CC1)n1cncn1 (stereo unspecified) | -2.7% (inactive) | –
20 | COc1cccc(S(=O)(=O)NCc2ccc(C(=O)NCc3ccccn3)cc2)c1 | -1% (inactive) | –
21 | Cc1ccnc2nc(C(=O)Nc3nnc(-c4ccccc4)o3)nn12 | 79.8% (active) | 77.1%

Row | SMILES | inhibition (at 35 µM) | inhibition (confirmation average, at 20 µM)
22 | O=C(Nc1nonc1-c1ccc(Cl)cc1)c1ccco1 | -12.8% (inactive) | –
23 | CCOC(=O)C1CCN(Cc2ccc(-c3ccccc3)cc2)CC1 | 3.6% (inactive) | –
24 | O=S1(=O)CCN(Cc2ccccc2Cl)CC1 | 56.9% (active) | 81.5%
25 | COc1cc(C(=O)OCC(=O)NC(C)CCc2ccccc2)cc(OC)c1OC (stereo unspecified) | 5.2% (inactive) | –
26 | Cc1ccc(NC(=O)CCN2C(=O)c3ccccc3C2=O)cc1C | -6.5% (inactive) | –
27 | O=C(CCS(=O)(=O)c1ccc(Br)cc1)NCCc1ccc(Cl)cc1 | 86.1% (active) | 67.7%
28 | COc1ccccc1C(=O)N/C(=C/c1ccc2c(c1)OCO2)C(=O)Nc1cccc(C(=O)O)c1 | -11.5% (inactive) | –
29 | COc1ccc(Nc2ccc([N+](=O)[O-])cn2)cn1 | 82% (inactive) | 20.1%
30 | Cc1nnc(N(Cc2ccco2)C(=O)c2ccno2)s1 | 55.4% (active) | –
31 | CN(C(=O)CN1C(=O)CCSc2ccc(S(=O)(=O)N3CCCC3)cc21)c1ccccc1 | -3.2% (inactive) | –
32 | O=C1CN(C(=O)c2ccccc2F)C(c2ccc(F)cc2)c2cc(F)ccc2N1 (stereo unspecified) | -4.2% (inactive) | –
33 | CC(=O)NC(Cc1ccc(F)c(F)c1)C(=O)NC1CCN(C(=O)c2ccc(C)cc2)CC1 (stereo unspecified) | -14.2% (inactive) | –
34 | COc1ccc(NS(=O)(=O)c2cc(NC(=O)/C=C/c3cc(OC)c(OC)c(OC)c3)ccc2N2CCCCC2)cc1 | -7.6% (inactive) | –
35 | O=C(N/N=C/c1cccc([N+](=O)[O-])c1)c1ccncc1 | 0.8% (inactive) | –
36 | Cc1cc(OC(=O)c2c(Cl)cccc2Cl)nc(C)n1 | -11.4% (inactive) | –
37 | Cc1nc(N2CCOCC2)sc1C(=O)NN | 0.1% (inactive) | –
38 | CN1CCN(C(=O)c2ccc(NS(=O)(=O)c3ccccc3)cc2)CC1 | -6.4% (inactive) | –
39 | Cc1ccc(C(=O)OC2CCCN(C)C2)cc1 (stereo unspecified) | -3.9% (inactive) | –
40 | CC(Cc1cccs1)N(Cc1ccc(Cl)cc1)C(=O)c1ccncc1 (stereo unspecified) | -2% (inactive) | –
41 | O=C(CCCN1C(=O)/C(=C\c2ccco2)SC1=S)Nc1cccc2ccccc12 | 91.9% (inactive) | -11.3%
42 | COc1ccc(C)cc1Nc1nc(C)nc2c1oc1ccccc12 | -11.2% (inactive) | –

Row | SMILES | inhibition (at 35 µM) | inhibition (confirmation average, at 20 µM)
43 | O=C(O)c1cccc(N2C(=O)Nc3ccccc3N2O)c1 | 1% (inactive) | –
44 | CCSCc1nc(N)nc(NCCc2ccccc2)n1 | -0.9% (inactive) | –
45 | Cc1cc(C)n(Cc2cnc(N3CCOCC3)s2)n1 | -7.9% (active) | 107%
46 | COC(OC)c1ccnc(SCc2ccccc2Cl)n1 | 2% (inactive) | –
47 | CCS(=O)(=O)N1CCC(N2CCN(c3ccccc3)CC2)CC1 | 7.8% (inactive) | –
48 | COc1ccc(C(=O)OCC(=O)NCC2CCCCC2)cc1S(=O)(=O)N1CCCc2ccccc21 | -7.1% (inactive) | –
49 | CCN(CC)c1ccc(/C=N/NC(=O)c2cnccn2)c(O)c1 | 1.5% (inactive) | –
50 | CCN(CC)c1ccc(/C=N/Nc2nc(C)cc(C)n2)c(O)c1 | 83.3% (active) | 87.6%
51 | CCN(CC)C(=O)C(=O)Nc1cccc(Br)c1 | -3% (inactive) | –
52 | CC(Sc1nc(-c2ccccc2)cc(C(F)(F)F)n1)C(=O)Nc1ccc2c(c1)OCO2 (stereo unspecified) | 4.8% (inactive) | –
53 | CN1CCN(C(=O)C(=O)c2cn(CC(=O)N3CCCC3)c3ccccc23)CC1 | -7.2% (inactive) | –
54 | Cc1ccc(OCC(=O)c2cc(C)n(Cc3ccco3)c2C)c([N+](=O)[O-])n1 | 101% (active) | 86.9%
55 | Cc1ccc(C(=O)Oc2coc(CSc3nnc(NC(=O)c4cccs4)s3)cc2=O)cc1C | 65.8% (active) | 85.6%
56 | CCOC(=O)C1C(c2ccc(O)cc2)NC(=O)NC1(O)C(F)(F)F (stereo unspecified) | -0.5% (inactive) | –
57 | O=[N+]([O-])c1ccccc1/C=N/n1c(COc2ccccc2)n[nH]c1=S | -1.1% (inactive) | –
58 | CCC(CC)C(=O)N1CCN(c2cccc(C)c2C)CC1 | -9.8% (inactive) | –
59 | CCOc1ncccc1C(=O)NCCc1ccc(OC)cc1 | -1.9% (inactive) | –
60 | CCNCc1cc2cc(C)ccc2[nH]c1=O | 24% (inactive) | –
61 | Cc1ccc(O)c(NC(=O)c2cc(-c3ccco3)on2)c1 | -14.1% (inactive) | –
